High-throughput results (PubChem BioAssay)
Hits are enriched below; roughly 4% of the tested compounds scored in any of these assays.
NLRP3 yeast inh: NALP3 inflammasome inhibitors in reconstituted yeast, primary screen, luminescence, uHTS; Yeast reconstituted NLRP3/ASC/caspase-1, beta-gal luminescence, 24 h; inhibition, % at 10 µM; 0.39% of 330,000 active; AID 2825, 2010;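 active means inhibition of 50% or more; inactive means inhibition below 50%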;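 further: plate controls were induced DMSO wells for no effect and uninduced yeast grown without galactose for full effect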
NALP1 inh: NALP1 inflammasome inhibitors in reconstituted yeast, colorimetric, S. cerevisiae, triplicate retest; S. cerevisiae NALP1/ASC/caspase-1 growth, X-gal OD620, 72 h; inhibition, % at 10 µM; 0.61% of 280,000 active; AID 2071, 2009; in the data active means inhibition mostly above about 24%, no sharp cut-off; inactive means mostly below about 32%
tim23-1 inh: growth inhibitors of tim23-1 mutant yeast, primary screen, luminescence, uHTS; S. cerevisiae tim23-1 growth, BacTiter-Glo luminescence, 24 h; 1.3% of 330,000 active; inhibition, % at 20 µM;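 active means growth inhibition of the mutant yeast at or above 50%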;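 further: temperature-sensitive mutant grown at 25 °C; plate controls were DMSO-treated mutant yeast for no effect and medium wells lacking yeast for full effect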
tim10-1 inh: growth inhibitors of tim10-1 mutant yeast, primary screen, luminescence, uHTS; AID 463190, 2010; S. cerevisiae tim10-1 ts strain growth, BacTiter-Glo, 24 h; 2.2% of 330,000 active; inhibition, % at 20 µM;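 active means inhibition of at least 40%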;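 further: mutant grown at 25 °C; 0% = DMSO wells with yeast and 100% = wells holding no yeast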
TIM10 inh: growth inhibitors of isogenic TIM10 control yeast, primary screen, counter-screen for tim10-1 yeast inhibitor project, luminescence, uHTS; S. cerevisiae TIM10 strain growth, BacTiter-Glo luminescence, 24 h; 1.4% of 330,000 active; inhibition, % at 10 µM; AID 463195, 2010;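 active means inhibition of 40% or more at the single tested concentration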;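 further: wild-type TIM10 isogenic control strain grown at permissive 25 °C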
tim10-1 conf: growth inhibitors of tim10-1 mutant yeast, confirmation, single concentration, luminescence, S. cerevisiae; shares compounds with tim10-1 inh; S. cerevisiae tim10-1 ts strain growth, BacTiter-Glo, 24 h; inhibition, % at 20 µM; 56% of 7,400 active; AID 463213, 2010;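 active means inhibition of yeast growth at or above a set limit in either of two repeat tests at 20 µM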;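 further: tim10-1 mutant grown at permissive 25 °C to find synthetic lethal compounds; 0% = DMSO yeast wells and 100% = medium wells without yeast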
Numbers without * were called inactive; x = no result shown.

SMILES	NLRP3 yeast inh	NALP1 inh	tim23-1 inh	tim10-1 inh	TIM10 inh	tim10-1 conf
NNC(=O)c1cccc(COc2ccccc2Br)c1	12.5	-9.9	43.2	41.2*	39.5	16.5
O=C(OCc1c(F)cccc1Cl)c1cnc(Cl)c(Cl)c1	32.4	23.4	-1.9	-13.5	-15.9	x
O=C(NCC(=O)N(c1ccccc1)C(C(=O)NC1CCCCC1)c1ccncc1)c1ccco1 (centres undefined)	-20.6	-5.0	2.8	9.4	-10.2	x
COc1ccc(CC(=O)OC(C)C(=O)NCc2ccc3c(c2)OCO3)cc1OC (centres undefined)	9.5	x	-2.7	1.7	-0.7	x
O=C(Nc1ccc(N2CCN(C(=O)c3ccccc3)CC2)c(Cl)c1)c1ccc(Br)o1	21.5	12.6	43.2	48.0*	33.4	39.5*
COc1ccc(-c2nc(-c3ccccn3)no2)cc1	11.4	1.5	46.1	48.9*	35.7	55.7*
Ic1ccc(N2CCN(Cc3c[nH]c4ncccc34)CC2)cc1	11.7	x	17.2	-0.4	20.4	x
O=[N+]([O-])c1nn(-c2ccc3c(c2)OCCO3)n(O)c1=Nc1ccc(Cl)cc1	36.2	-4.7	43.6	24.3	20.2	x
CC(=O)c1c(C)[nH]c(C(=O)OCC(=O)Nc2nnc(-c3ccccc3)o2)c1C	4.1	x	0.3	0.5	-5.4	x
Cc1ccc(S(=O)(=O)N2CCC[C@H]2C(=O)OC(C)C(=O)Nc2ncc(Cl)cc2Cl)cc1 (some centres undefined)	2.1	9.2	6.4	40.8*	14.1	21.8
COc1ccccc1CNC(=O)C(CCSC)NC(=O)c1cccc(S(=O)(=O)N2CCOCC2)c1 (centres undefined)	15.3	x	-0.3	5.9	-3.2	x
CCOc1cc(/C=N/O)cc(Br)c1OCc1ccc(Cl)cc1	8.7	12.6	-18.5	53.5*	-10.7	26.9
c1ccc(-n2nnnc2SCc2cccc3nsnc23)cc1	15.1	2.7	36.2	40.2*	22.7	33.0*
COc1ccc(NC(=O)CCn2cccc2)c(OC)c1	33.6	-25.3	10.3	8.1	8.1	x
FC(F)(F)c1nnc2c(Sc3ccccn3)nc3ccccc3n12	24.6	15.7	47.7	55.3*	34.7	35.2*
COc1cc(C(=O)NCC2CCCO2)ccc1OCc1ccc(Cl)cc1 (centres undefined)	17.8	x	38.1	19.9	2.7	x
NC(=O)c1ccc(NC(=O)COc2cccc3ccccc23)cc1	-2.7	1.7	4.1	0.6	10.3	x
COc1ccc(-c2nc(-c3cccs3)c(-c3cccs3)[nH]2)cc1OC	-55.3	-13.8	7.1	49.9*	35.6	35.9*
Cc1ccn2cc(-c3cccc(S(=O)(=O)N4CC(C)OC(C)C4)c3)nc2c1 (centres undefined)	-17.3	1.9	29.5	41.5*	12.7	7.5
O=C(CN1CCN(C(c2ccccc2)c2ccccc2)CC1)NCc1ccccc1	15.5	-5.9	-26.5	-8.8	-13.2	x
CCCCCCNC(=O)CCCCCNS(=O)(=O)c1ccc(OC)cc1	4.1	35.9	19.4	11.4	-7.9	x
CN(CC(=O)NC1(C)CCS(=O)(=O)C1)S(=O)(=O)c1ccc(Cl)cc1 (centres undefined)	10.6	x	5.0	-13.3	4.1	x
COc1ccc(/C=C/C(=O)c2cc3cccc(OC)c3oc2=O)cc1	-7.4	-11.6	22.6	42.5*	10.1	9.8
Cc1cccc(N2CC(C(=O)Nc3nccs3)CC2=O)c1C (centres undefined)	-2.1	-12.0	-4.3	-32.9	-0.3	x
COc1ccc(OCC(=O)Nc2ccc(S(=O)(=O)N3CCOCC3)cc2)cc1	-12.3	9.5	24.1	47.8*	32.8	32.1*
Cn1ccsc1=NC(=O)c1ccc(Cl)c([N+](=O)[O-])c1	13.4	29.8	-0.7	-0.8	-6.9	x
CC(=O)Nc1ccc(S(=O)(=O)Nc2nc(C)nc3sc4c(c23)CCC4)cc1	5.5	x	11.6	8.1	2.5	x
CSC1=NC(C)(C)C=C(/C=C/c2ccc(Cl)cc2)N1	29.7	-22.4	29.8	43.4*	18.3	27.5
COc1cccc(-c2nnc(SCN3C(=O)c4ccccc4C3=O)n2C)c1	6.6	18.1	31.9	41.6*	35.3	33.0*
